The campaign covered roughly 1,100 compounds. About 390 (35%) were called active. About 30% were inconclusive and are not listed. Calls follow the shape of the dose curve; as a rule, active = well fitted inhibition curve with a large enough effect; inconclusive = small, poorly fitted or top-dose-only effect; inactive = flat fitted curve, though single readings scatter. Some of the results follow.
These molecules were tested against Luciferin 4-monooxygenase (Photinus pyralis) (UniProt P08659) (assay: qHTS of Nrf2 Activators: Hit Validation in Secondary FLuc Assay). Conditions: firefly luciferase inhibition counter-screen, luminescence; series mostly up to 57.5 µM; activity, negative = inhibition: at the top concentration.
Procedure, shortened: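 Purified firefly luciferase is tested for inhibition by compounds in the presence of its substrates, ATP and D-luciferin, each at Km. Inhibition marks likely false positives arising from reporter-enzyme stabilization.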
With `Cc1csc(NC(=O)Nc2ccccc2[N+](=O)[O-])n1` the Potency was 2.69 µM (active).
For `O=C(N/N=C/C(Br)=C/c1ccccc1)c1ccc([N+](=O)[O-])cc1`, the “activity, negative = inhibition” value was -28.9% (inactive).
With `O=[N+]([O-])c1ccccc1C=CC=NN=Cc1ccccc1O` the Potency was 0.953 µM (active).
For `Fc1cccc(Cc2c(-c3ccco3)nc3c4ccccc4ccn23)c1`, the Potency was 0.379 µM (active).
With `CSc1nsc(SC)c1NC(=O)Nc1ccccn1` the “activity, negative = inhibition” value was -27.9% (inactive).
For `Clc1ccccc1NN=Cc1ccccn1`, the Potency was 2.13 µM (active).
For `Cc1ccc(N=C2NC(=O)/C(=C/C=C/c3ccco3)S2)cc1`, the Potency was 8.49 µM (active).
In the case of `NC(=O)c1ccsc1NC(=O)COC(=O)[C@@H]1CCCN1C(=O)c1cccs1`, the “activity, negative = inhibition” value is reported as -14.2% (inactive).
`Cn1cc([N+](=O)[O-])c(C(=O)Nc2ccc(-c3nc4ccccc4o3)cc2)n1` was tested, and the Potency was 8.49 µM (active).
`C#CCSc1nc(-c2cccs2)ccc1C#N` was tested, and the “activity, negative = inhibition” value was -22.8% (inactive).
In the case of `O=C(Nc1ccccc1)Nc1cccc2nsnc12`, the Potency is reported as 2.69 µM (active).
In the case of `N#C/C(=C(/O)c1ccco1)c1nc2ccccc2[nH]1`, the Potency is reported as 3.79 µM (active).
For `O=C(CSc1nccc(-c2cccs2)n1)Nc1cccc(Cl)c1Cl`, the “activity, negative = inhibition” value was -6.99% (inactive).
With `FC(F)(F)c1cc(-c2cccs2)nc(-n2cc(Br)cn2)n1` the “activity, negative = inhibition” value was -19.9% (inactive).
`COc1ccc2[nH]c3c(NCc4ccco4)ncnc3c2c1` was tested, and the Potency was 4.78 µM (active).
In the case of `O=S1(=O)C=C(Sc2nc3cc(Cl)ccc3o2)c2ccccc21`, the Potency is reported as 0.849 µM (active).
For `CCOc1ccc(Br)cc1-c1noc(-c2cccs2)n1`, the “activity, negative = inhibition” value was -20.8% (inactive).
In the case of `O=C(CSc1cccc[n+]1[O-])Nc1cc([N+](=O)[O-])ccc1Cl`, the “activity, negative = inhibition” value is reported as -5.19% (inactive).
In the case of `O=c1nc2c(-c3ccccc3F)n[nH]n2c2ccccc12`, the Potency is reported as 7.57 µM (active).
`O=Cc1c(Sc2ccccn2)nc2ccccn2c1=O` was tested, and the “activity, negative = inhibition” value was -11% (inactive).
In the case of `COc1c(C(=O)Nc2nnc(C3CC3)s2)csc1Cl`, the Potency is reported as 7.57 µM (active).
In the case of `COc1ccccc1CNC(=O)COC(=O)c1cc(-c2ccco2)nc2ccccc12`, the Potency is reported as 5.36 µM (active).
With `CCCCC1C(=O)N(c2ccccc2)N(c2ccc(O)cc2)C1=O` (stereo unspecified) the Potency was 10.7 µM (active).
`Cc1nn(C)c(C)c1/C=C(/C(=O)C(C)(C)C)n1cncn1` was tested, and the “activity, negative = inhibition” value was -4.22% (inactive).
`O=c1cc(/C=C/c2ccccc2)oc2ccccc12` was tested, and the Potency was 2.13 µM (active).
In the case of `C/C(=N\NC(=O)c1cccc(S(=O)(=O)N2CCCC2)c1)c1ccco1`, the “activity, negative = inhibition” value is reported as -17.4% (inactive).
For `Cc1ccc(/C=C/C(=O)Nc2ccc([N+](=O)[O-])c(NC(=O)/C=C/c3ccc(C)o3)c2)o1`, the Potency was 1.2 µM (active).
In the case of `Brc1ccccc1C1N=C(c2ccccc2)NO1` (stereo unspecified), the Potency is reported as 1.35 µM (active).
`O=[N+]([O-])c1ccc(Cl)c(/C=N/n2c(-c3ccncc3)n[nH]c2=S)c1` was tested, and the Potency was 1.9 µM (active).
In the case of `Cc1sc2ncnc(Sc3nnnn3-c3ccccc3)c2c1C`, the “activity, negative = inhibition” value is reported as -19.4% (inactive).
In the case of `O=C(NNC(=O)C12CC3CC(CC(C3)C1)C2)c1cccc([N+](=O)[O-])c1`, the “activity, negative = inhibition” value is reported as -24.4% (inactive).
With `CCOC(=O)c1ccsc1NC(=O)CCS(=O)(=O)c1ccccc1` the “activity, negative = inhibition” value was 2.57% (inactive).
With `NC(=O)c1c(NC(=O)c2ccco2)sc2c1CCC2` the Potency was 2.13 µM (active).
In the case of `FC(F)(F)c1cc(-c2ccco2)nc(-n2nnc3ccccc32)n1`, the “activity, negative = inhibition” value is reported as -18.6% (inactive).
For `Brc1ccc(C2=CC(c3ccco3)n3nnnc3N2)cc1` (stereo unspecified), the “activity, negative = inhibition” value was -8.07% (inactive).
With `O=C(Nc1nnc(-c2ccccc2F)s1)C1CCCO1` (stereo unspecified) the Potency was 10.7 µM (active).
For `Oc1ccccc1C=NN=Cc1c(O)ccc2ccccc12`, the Potency was 3.01 µM (active).
With `COc1cc(Cl)cc(/C=C/c2ccc3cccc(O)c3n2)c1OC` the Potency was 9.53 µM (active).
For `COc1ccc(-c2csc3nc(-c4cccnc4)nc(Cl)c23)cc1OC`, the Potency was 12 µM (active).
For `Cc1cc(Cl)cc2sc(NC(=O)c3ccco3)nc12`, the Potency was 1.69 µM (active).
For `O=C(Nc1ccc(F)cc1F)c1cc(-c2ccco2)nc2ccccc12`, the Potency was 6.75 µM (active).
In the case of `Cc1ccc(C(=O)/C=C/c2ccc(-c3ccccc3[N+](=O)[O-])o2)cc1`, the Potency is reported as 2.69 µM (active).
`O=C(N/N=C/c1ccsc1)c1ccc2ccccc2n1` was tested, and the Potency was 10.7 µM (active).
`CCc1c(C)sc(NC(=O)c2ccco2)c1C#N` was tested, and the Potency was 12 µM (active).
In the case of `COC(=O)c1sccc1NC(=O)c1ccccc1F`, the “activity, negative = inhibition” value is reported as 2.44% (inactive).
`COc1cc(OC)cc(-c2nc3ccccc3s2)c1` was tested, and the Potency was 3.79 µM (active).
In the case of `N/C(=N\OC(=O)c1cccc2ccccc12)c1cccnc1`, the “activity, negative = inhibition” value is reported as 4.57% (inactive).
`Brc1ccc2nc(-c3ccco3)c(Cc3ccsc3)n2c1` was tested, and the Potency was 5.36 µM (active).
With `Cc1csc(NC(=O)/C=C/c2ccco2)n1` the Potency was 3.01 µM (active).
With `O=C(COC(=O)/C=C/c1ccco1)NCc1ccccc1Cl` the “activity, negative = inhibition” value was -23.7% (inactive).
In the case of `C=C(NC(=O)C(=C)NC(=O)c1csc(C2=NC3c4csc(n4)C4NC(=O)c5csc(n5)C(C(C)(O)C(C)O)NC(=O)C5CSC(=N5)/C(=C/C)NC(=O)C(C(C)O)NC(=O)c5csc(n5)C3(CC2)NC(=O)C(C)NC(=O)C(=C)NC(=O)C(=C)NC(=O)C(C(C)C)NC2C=Cc3c(C(C)O)cc(nc3C2O)C(=O)OC4C)n1)C(N)=O` (stereo unspecified), the Potency is reported as 7.57 µM (active).
With `O=C(CCCCCCC(=O)Nc1ccccc1)NO` the “activity, negative = inhibition” value was -18.5% (inactive).
For `Oc1ccc(Cl)cc1/C=C/c1ccc2cccc(O)c2n1`, the Potency was 9.53 µM (active).
For `Cc1ccc2cccc(NC(=S)NC(=O)c3ccccc3)c2n1`, the Potency was 6.01 µM (active).
For `COc1ccc(-c2cc3ccccc3c(=O)o2)cc1`, the Potency was 0.478 µM (active).
For `Cc1ccc(C)c(NC(=S)c2nc3ccccc3s2)c1`, the Potency was 10.7 µM (active).
With `Cc1cc2c(cc1C)N(C(=O)CCl)CC(=O)N2` the “activity, negative = inhibition” value was -9.54% (inactive).
In the case of `Cn1nc(C(=O)Nc2c(-c3ccccc3)nc3sccn23)c2ccccc2c1=O`, the “activity, negative = inhibition” value is reported as -28.2% (inactive).
`Cc1ccc(O)c(NC(=O)c2cc([N+](=O)[O-])ccc2Cl)c1` was tested, and the “activity, negative = inhibition” value was -21.1% (inactive).
In the case of `O=C(Nc1ccc2c(c1)C(=O)NC2=O)c1cccc(C(F)(F)F)c1`, the “activity, negative = inhibition” value is reported as 1.88% (inactive).
With `O=C(/C=C/c1ccco1)Nc1cccc2cccnc12` the Potency was 4.78 µM (active).
`COc1ccc(N(CCCN2C(=O)c3cccc4cccc(c34)C2=O)C(=O)c2cccc(OC)c2)cc1` was tested, and the “activity, negative = inhibition” value was 4.49% (inactive).
In the case of `COc1cccc(C(=O)Nc2cc(Cl)c(O)c(Cl)c2)c1`, the Potency is reported as 12 µM (active).
With `N#CC1=C(N)Oc2c(ccc3ccccc23)C1c1ccsc1` (stereo unspecified) the Potency was 16.9 µM (active).
In the case of `Cc1cc(C)cc(NC(=O)/C=C/c2ccc([N+](=O)[O-])s2)c1`, the “activity, negative = inhibition” value is reported as 1.91% (inactive).
For `O=C(O)c1ccc(/C=C2\COc3ccccc3C2=O)cc1`, the Potency was 9.53 µM (active).
`O=C(Nc1nc2c(ccc3ccccc32)s1)c1ccco1` was tested, and the Potency was 4.78 µM (active).
For `CSc1nc2sc3c(c2c(=O)n1C)CCC(C)C3` (stereo unspecified), the Potency was 6.01 µM (active).
With `COC(=O)c1ccc2nc(-c3cccc(Cl)c3)c(Cc3ccccc3OC)n2c1` the Potency was 15.1 µM (active).
`O=C(N/N=C/c1cn[nH]c1-c1ccccc1)c1ccco1` was tested, and the “activity, negative = inhibition” value was -26.1% (inactive).
`COc1ccccc1NC(=O)c1cc(Cl)nc2ccccc12` was tested, and the “activity, negative = inhibition” value was -5.47% (inactive).
`C(=Cc1cnnc2ccccc12)c1ccccc1` was tested, and the Potency was 3.38 µM (active).
In the case of `O=c1oc(CCO)cc2ccc(C#Cc3ccsc3)cc12`, the Potency is reported as 2.69 µM (active).
With `O=C(CN1CCN(Cc2ccccc2Cl)CC1)N/N=C/C=C/c1ccco1` the “activity, negative = inhibition” value was 0.724% (inactive).
For `Cc1sc2c(c1C)C(=O)NC(c1ccccc1F)N2` (stereo unspecified), the Potency was 2.39 µM (active).
With `Nn1c(-c2ccccc2)nc2cc(Cl)ccc2c1=O` the “activity, negative = inhibition” value was -1.21% (inactive).
With `CCc1nc(Nc2cccc(F)c2)c2oc3ccccc3c2n1` the “activity, negative = inhibition” value was -22.6% (inactive).
For `Cn1c(/N=C(\N)c2ccccc2)nc2ccccc21`, the Potency was 1.35 µM (active).
With `CCOc1ccccc1NC(=O)C1COc2ccccc2O1` (stereo unspecified) the “activity, negative = inhibition” value was -24% (inactive).
With `O=C1NC(=Nc2ccccc2)S/C1=C\C=C\c1ccco1` the Potency was 6.01 µM (active).
With `O=[N+]([O-])c1cc(Cl)cc2c1nc(NCCO)c1ccccc12` the “activity, negative = inhibition” value was -5.22% (inactive).
`N/C(=N\OC(=O)c1ccccc1Cl)c1ccncc1` was tested, and the Potency was 4.78 µM (active).
`Cc1ccc2[nH]c(=O)c3cc(C(=O)N(C)Cc4ccco4)sc3c2c1` was tested, and the Potency was 12 µM (active).
`FC(F)(F)c1cc(-c2ccco2)nc(NCc2ccco2)n1` was tested, and the “activity, negative = inhibition” value was -29.3% (inactive).
`Cc1ccc(S(=O)(=O)c2nc(S(C)(=O)=O)sc2N2CCN(C)CC2)cc1` was tested, and the “activity, negative = inhibition” value was -2.83% (inactive).
With `CCNc1nc(NCC)nc(N(C)/N=C/c2ccco2)n1` the “activity, negative = inhibition” value was 0.966% (inactive).
In the case of `CC(=O)Oc1ccc(-c2nc3c(C)cccc3c(=O)o2)cc1`, the “activity, negative = inhibition” value is reported as -26.3% (inactive).
With `Cc1ccc(-c2cc(-c3cccc(F)c3)n[nH]2)c(O)c1` the Potency was 1.2 µM (active).
With `CCOCCCNC(=O)c1ccc(-n2c(-c3ccccc3)cc3c2CCC(C)C3)cc1` (stereo unspecified) the “activity, negative = inhibition” value was 7.91% (inactive).
In the case of `Clc1ccc(C=Cc2ccccn2)cc1`, the Potency is reported as 0.379 µM (active).
`COc1cc(OCc2ccccc2)c(C(=O)/C=C/c2ccc3c(c2)OCO3)c(OC)c1OC` was tested, and the “activity, negative = inhibition” value was 2.26% (inactive).
In the case of `O=[N+]([O-])c1cncc([N+](=O)[O-])c1Nc1cccc(O)c1`, the “activity, negative = inhibition” value is reported as 6.84% (inactive).
With `O=[N+]([O-])c1ccc(Cl)cc1C=NNc1ccccn1` the “activity, negative = inhibition” value was -18.3% (inactive).
With `O=c1oc2ccccc2cc1-c1csc(Nc2ccc(O)cc2)n1` the Potency was 1.35 µM (active).
`O=C(NCc1ccco1)c1cccnc1-c1nc2ccccc2s1` was tested, and the Potency was 10.7 µM (active).
With `Cc1ccc(NC(=O)/C=C/c2ccc([N+](=O)[O-])s2)cc1` the “activity, negative = inhibition” value was -2.01% (inactive).
In the case of `Cc1ccc2cc3c(NC(=O)c4ccco4)nn(C)c3nc2c1`, the Potency is reported as 12 µM (active).
`O=C(Nc1ccc(F)cc1)c1cc2ccccc2o1` was tested, and the Potency was 0.953 µM (active).
`O=C(OCC(=O)N1CCCC1)c1cc([N+](=O)[O-])ccc1Cl` was tested, and the “activity, negative = inhibition” value was -1.21% (inactive).
For `Cc1cc(O)cc2c1C(=O)/C(=C/c1ccco1)O2`, the Potency was 2.39 µM (active).
`c1ccc2c(-c3nc4ncccc4o3)cccc2c1` was tested, and the Potency was 13.5 µM (active).
For `C=C(C)CNC(=S)N/N=C(\C)c1ccc(Cl)s1`, the “activity, negative = inhibition” value was -4.5% (inactive).
For `Oc1ccccc1-c1csc(-c2ccccc2)n1`, the Potency was 1.69 µM (active).
In the case of `CC1Oc2ccccc2OC1C(=O)Nc1ccccn1` (stereo unspecified), the “activity, negative = inhibition” value is reported as -0.195% (inactive).
With `CCN(C(=O)Cn1nnc2sc(-c3ccccc3)cc2c1=O)c1cccc(C)c1` the Potency was 12 µM (active).
For `Cn1c(/C=C/c2cccc(Br)c2)nc2ccccc2c1=O`, the Potency was 10.7 µM (active).
For `Cc1ccc(S(=O)(=O)C=CS(=O)(=O)c2ccc(C)cc2)cc1`, the Potency was 0.379 µM (active).
`COc1ccc(NC(=O)C2CC(=O)N/C(=N/N=C/c3ccco3)S2)cc1` (stereo unspecified) was tested, and the “activity, negative = inhibition” value was -14.5% (inactive).
With `N#CC1CC(c2ccccc2)=NN1c1ccccc1[N+](=O)[O-]` (stereo unspecified) the Potency was 3.79 µM (active).
`c1coc(-c2ccnc3nc(-n4cccc4)nn23)c1` was tested, and the “activity, negative = inhibition” value was -29.9% (inactive).
`COc1cc(OC)cc(C(=O)O/N=C(\N)c2cccc(C)c2)c1` was tested, and the Potency was 9.53 µM (active).
% is scaled to controls: 0 for no effect and ±100 for the full control effect; potency is read from the fitted curve at half-maximal effect.
Also: nearly all actives have a fitted effect of over 65% in size.
